Only some compounds are listed: those with a hit (about 1.6% of all), similar ones and a draw of the others.
KCNQ2 inh – inhibitors of rat KCNQ2 potassium channel | CHO-K1 KCNQ2, FluxOR thallium flux, 20 min; active compounds read low | B-score at 10 µM | actives 1.1% (n = 310,000);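 active = fluorescence ratio B-score at most minus 3 library SDs, with starting brightness B-score within 2 library SDs, cut at about -5.5 in these data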
Target sequence (O88943 whole entry, looked up): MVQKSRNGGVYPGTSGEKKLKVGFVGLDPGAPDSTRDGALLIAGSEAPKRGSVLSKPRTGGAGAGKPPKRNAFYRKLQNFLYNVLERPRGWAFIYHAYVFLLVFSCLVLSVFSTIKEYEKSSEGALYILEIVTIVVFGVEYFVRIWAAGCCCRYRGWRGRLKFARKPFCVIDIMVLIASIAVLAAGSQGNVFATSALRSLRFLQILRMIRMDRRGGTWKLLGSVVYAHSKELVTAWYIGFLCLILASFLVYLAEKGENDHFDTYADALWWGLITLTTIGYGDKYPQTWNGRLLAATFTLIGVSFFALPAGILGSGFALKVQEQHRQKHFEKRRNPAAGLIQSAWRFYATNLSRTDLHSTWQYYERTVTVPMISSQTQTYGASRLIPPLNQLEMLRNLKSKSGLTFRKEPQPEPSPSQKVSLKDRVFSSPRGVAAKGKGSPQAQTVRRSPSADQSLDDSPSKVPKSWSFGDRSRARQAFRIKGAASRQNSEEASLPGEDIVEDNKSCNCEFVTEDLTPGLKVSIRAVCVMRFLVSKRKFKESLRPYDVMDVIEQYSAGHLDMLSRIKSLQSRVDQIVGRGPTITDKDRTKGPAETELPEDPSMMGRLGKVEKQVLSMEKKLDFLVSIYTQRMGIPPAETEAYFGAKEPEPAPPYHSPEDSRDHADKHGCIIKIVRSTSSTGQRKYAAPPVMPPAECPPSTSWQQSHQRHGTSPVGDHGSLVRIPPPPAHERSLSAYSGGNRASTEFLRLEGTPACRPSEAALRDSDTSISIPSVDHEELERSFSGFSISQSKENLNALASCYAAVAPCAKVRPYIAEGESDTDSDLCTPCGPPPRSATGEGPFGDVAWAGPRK
KCNQ2 pot – enhances the rat KCNQ2 potassium channel. O88943. CHO-K1 KCNQ2, FluxOR thallium flux fluorescence; active compounds read high. B-score at 10 µM. actives 0.54% (n = 310,000). AID 2239;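 active = fluorescence ratio B-score at least 3 SD of library B-scores, with initial fluorescence B-score within 3 of them, cut at about 5.3 in these data; same plate scores as AID 2156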;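 note: B-score of peak minus minimum over baseline fluorescence ratio after K+ and Tl+ stimulus; positive B-score means potentiation of KCNQ2 with more thallium influx and brighter signal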
* marks the source's active call; other numbers are inactive results; i = inactive; . = no result given.

SMILES	KCNQ2 inh	KCNQ2 pot
COc1ccc(C(=O)N/C(=C/c2cccs2)c2nc3ccccc3[nH]2)cc1OC	i	1.1
CCC(=O)n1nc(NCc2ccccc2OC)nc1NCc1ccccc1OC	-7.3*	-7.3
Cc1ccc(C(c2nnnn2C2CCCCC2)N2CCc3ccccc32)cc1 (configuration not stated)	-5.6*	-5.6
Oc1c(Cl)cc(Cl)cc1CNc1ccccn1	i	.
CC(=O)c1cccc(NC(=O)C2(c3ccccc3)CC2(Cl)Cl)c1 (configuration not stated)	i	2.4
COc1cc2c(cc1OC)CN(C(=O)CSc1n[nH]c(N)n1)CC2	i	1.6
NC(=O)C1(N2CCCCC2)CCN(CC(=O)Nc2ccc(Oc3ccccc3)cc2)CC1	i	0.6
CCOC(=O)N1CCN(C(=O)c2ccc3c(=O)n(CCC4=CCCCC4)c(=S)[nH]c3c2)CC1	i	0.45
CCOC(=O)Cn1c(COc2ccccc2OC)[n+](C)c2ccccc21	i	0.52
Clc1cccc2c1Sc1ccccc1CC2N1CCNCC1 (configuration not stated)	-7.9*	-7.9
CCC1CCc2sc(C(=O)O)cc2C1 (configuration not stated)	i	.
Cc1cc2oc(=O)cc(CSc3nc(N)cc(N)n3)c2cc1C(C)C	i	0.03
CC(C)(C)c1ccc(C(=O)Nc2ccc(O)c3c(=O)cc(-c4ccccc4Cl)oc23)cc1	-7*	-7
O=C(COC(=O)c1ccc([N+](=O)[O-])o1)Nc1cccc(S(=O)(=O)N2CCCCC2)c1	i	0.25
COc1ccc(NC(=O)c2ccc3c(c2)NC(=O)CS3)cc1S(=O)(=O)Nc1ccc(Br)cc1	i	.
CCN(CC)CC(=O)NC12CC3CC(CC(C3)C1)C2	i	.
Cc1cc(C(=O)Nc2cccc(C)c2C)c2ccccc2n1	-5.8*	-5.8
COCCn1c(-c2ccsc2)nc2c1c(=O)[nH]c(=O)n2CC(C)C	i	0.45
CCN(CC)CC(O)COC(c1ccccc1)c1ccccc1 (configuration not stated)	i	0.53
Cc1cccc(C)c1OCc1nc2ccccc2[nH]1	-5.7*	-5.7
Cc1ccc(O)c(Nc2c3ccccc3nc3ccccc23)c1	-5.6*	-5.6
Cc1ccc2c(c1)-c1c(cnn1CC(=O)O)CO2	i	.
Cn1c(SCC(=O)Nc2nccs2)nnc1-c1ccco1	i	.
CCOc1ccc2ccccc2c1CNc1nnnn1C	-6*	-6
COc1ccccc1CNc1cc(CSc2ccc(Cl)cc2)nc(C)n1	-6.1*	-6.1
SMILES	KCNQ2 inh	KCNQ2 pot
COCCNC(=O)Cn1nc(-c2ccccc2C)ccc1=O	i	0.08
O=C(NCC(c1ccco1)N1CCc2ccccc21)c1ccccc1F (configuration not stated)	i	.
Cc1cccc(/C=N/NC(=O)NC23CC4CC(CC(C4)C2)C3)n1	i	0.21
COc1ccc(N2CCN(c3oc(COc4ccc(Cl)cc4Cl)nc3C#N)CC2)cc1	i	0.01
Cc1ccc(SC(=O)c2c([N+](=O)[O-])c(C)nn2C)cc1	-5.9*	-5.9
COc1ccccc1Nc1nc(NCCO)c2ccccc2n1	i	0.03
COc1ccc(C2CC(=O)OC3=C2C(=O)CC(C)(C)C3)c(OC)c1 (configuration not stated)	i	0.09
CC1=NN(C(=O)c2ccccc2Br)C(O)(c2ccc(Cl)cc2)C1 (configuration not stated)	i	1.6
S=C1N(c2ccccc2)C(c2ccc(Cl)cc2)N2CCCN12 (configuration not stated)	i	.
CC(=O)N1CCOc2ccc(S(=O)(=O)NCCc3ccc(C)cc3)cc21	i	.
Cc1cc(=O)n2[nH]c(C)c(-c3ccccc3)c2n1	i	.
COC(=O)CNC(c1ccccc1)c1cc(Br)ccc1NC(=O)OCc1ccccc1 (configuration not stated)	-7.4*	-7.4
CN1c2ccccc2C(C)(C)C12C=Nc1c(ccc3ccccc13)O2 (configuration not stated)	-5.7*	-5.7
C[C@@H](CSc1ccccc1)CN1CC[C@H](C(C)(C)C)CCC1=O	-7.2*	-7.2
CCS(=O)(=O)c1ncc(Cl)c(C(=O)Nc2ccc(S(=O)(=O)N(C)c3ccccc3)cc2)n1	i	.
Brc1ccc(/C=N/Nc2ccc3ccccc3n2)cc1	i	1.6
c1ccc2sc(SCc3ccc(-c4nnco4)cc3)nc2c1	-7.1*	-7.1
O=S(=O)(c1ccc2nc(N3CCN(c4ccccc4)CC3)ccc2c1)N1CCCCC1	i	0.04
O=C(NCCOc1ccccc1)c1cc(S(=O)(=O)N2CCOCC2)ccc1F	i	3.2
CC(=O)NCCC(=O)Nc1nc(-c2ccccc2Cl)cs1	i	0.67
CCCOC(=O)CSC1=C(C#N)C(c2ccccc2OCC)C(C#N)C(=O)N1 (configuration not stated)	i	1.9
CCOC(=O)C1CCN(c2c(C(=O)c3ccccc3)cnc3ccc(Cl)cc23)CC1	-5.6*	-5.6
O=C(CN(Cc1ccccc1)S(=O)(=O)c1ccc2c(c1)OCCO2)Nc1ccc2c(c1)OCCO2	i	0.12
O=C(CN1CCN(c2ccccc2)CC1)NCc1ccc(F)cc1	i	1.2
